Laboratory results published in ChEMBL document CHEMBL3433997, “St. Jude Leishmania screening dataset” (2016).

What was measured:
Assay type in all cases: functional
[1] = molecular target: Solute carrier family 2, facilitated glucose transporter member 1 (Homo sapiens) (UniProt P11166); test: ST_JUDE_LEISH: Cytotoxicity at 2uM final concentration against transgenic Leishmania Mexicana promastigotes LmGLUT1 that are glucose transport deficient and complemented with the human glucose transporter GLUT1. Activity is measured by DNA content using SYBR green in vitro
Chain of Solute carrier family 2, facilitated glucose transporter member 1 (Homo sapiens) (P11166 whole entry): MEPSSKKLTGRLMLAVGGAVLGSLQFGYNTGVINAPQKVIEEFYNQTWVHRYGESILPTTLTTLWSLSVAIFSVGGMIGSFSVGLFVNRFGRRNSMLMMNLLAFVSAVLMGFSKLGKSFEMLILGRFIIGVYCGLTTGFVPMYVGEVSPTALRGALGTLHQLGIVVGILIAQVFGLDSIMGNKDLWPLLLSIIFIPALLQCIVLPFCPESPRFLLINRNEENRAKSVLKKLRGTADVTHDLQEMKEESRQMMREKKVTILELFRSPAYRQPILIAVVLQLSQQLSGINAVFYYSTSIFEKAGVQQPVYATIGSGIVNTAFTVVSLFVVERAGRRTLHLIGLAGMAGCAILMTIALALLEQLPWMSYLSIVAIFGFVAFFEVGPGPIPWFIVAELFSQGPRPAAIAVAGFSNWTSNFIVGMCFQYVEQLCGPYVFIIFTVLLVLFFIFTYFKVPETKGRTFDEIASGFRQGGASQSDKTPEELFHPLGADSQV

[2] = molecular target: Hexose transporter 1 (Plasmodium falciparum) (UniProt O97467); test: ST_JUDE_LEISH: Cytotoxicity at 2uM final concentration against transgenic Leishmania Mexicana promastigotes LmPfHT that are glucose transport deficient and complemented with the Plasmodium falciparum hexose transporter. Activity is measured by DNA content using SYBR green in vitro
[3] = molecular target: Glucose transporter (Leishmania mexicana) (UniProt O61059); test: ST_JUDE_LEISH: Cytotoxicity at 2uM final concentration against transgenic Leishmania Mexicana promastigotes LmGT2 that are glucose transport deficient and complemented with the L. Mexicana glucose transporter 2. Activity is measured by DNA content using SYBR green in vitro

COc1ccc(CNCc2ccc(-c3ccc(-c4nc5cc(F)ccc5[nH]4)cc3)cc2)cc1
inhibition [1]: 5.49% | inhibition [2]: 5.38% | inhibition [3]: 1.74%

COc1cccc(CNC(=O)c2cccc(-c3cccc(CN4CCC(N5CCCC5)CC4)c3)n2)c1
inhibition [1]: 4.26% | inhibition [2]: 4.42% | inhibition [3]: 6.93%

Cc1cc(C(=O)N[C@H]2CCN(Cc3ccc(OCCCN(C)C)cc3)C2)ccc1Br
inhibition [1]: 0.17% | inhibition [2]: 0.95% | inhibition [3]: 1.98%

Cc1ccc(O)c(-c2cc(C(=O)Nc3ccc(S(=O)(=O)N4CCCC(C)C4)cc3)[nH]n2)c1 (configuration not stated)
inhibition [1]: -0.03% | inhibition [2]: -0.51% | inhibition [3]: 0.63%

OCC1CCN(Cc2cccc(-c3ccc(-c4nc5cc(C(F)(F)F)ccc5[nH]4)s3)c2)CC1
inhibition [1]: 4.2% | inhibition [2]: 4.88% | inhibition [3]: 3.14%

Cc1nc(NC2=NCN(CCCN3CCOCC3)CN2)nc2c(C)cccc12
inhibition [1]: 8.37% | inhibition [2]: 17.2% | inhibition [3]: 11%

COc1cc2nc(Nc3ccc(C)cc3)nc(Nc3ccc(C)cc3)c2cc1OC
inhibition [1]: 100% | inhibition [2]: 101% | inhibition [3]: 98.1%

O=C(C=Cc1ccc(Cl)c(Cl)c1)NCCCCCN1CCC(CCCNC(=O)C2CC2c2ccccc2)CC1 (configuration not stated)
inhibition [1]: 1.26% | inhibition [2]: 0.65% | inhibition [3]: 1.16%

CC(C)(C)c1ccc(NC(=O)c2cccc(CN3CCCN(Cc4cccc(Cl)c4)CC3)c2)cc1
inhibition [1]: 5.32% | inhibition [2]: 4.37% | inhibition [3]: 2.14%

Cc1ccc2cc(NCCCCCCCCON3C(N)=NC(N)=NC34CCCCC4)ccc2n1
inhibition [1]: 8.51% | inhibition [2]: 8.23% | inhibition [3]: 9.59%

COc1cc(NC2=C(c3ccccc3)C(=O)c3ccccc32)ccn1
inhibition [1]: 4.66% | inhibition [2]: 2.03% | inhibition [3]: 1.41%

COc1ccc(CCc2ccc(-c3c(C)[nH]c(C)c(Cl)c3=O)cc2)cc1OC
inhibition [1]: 12% | inhibition [2]: 11% | inhibition [3]: 10.6%

Cc1cccc2nc(-c3cccc(-c4cccc(C(=O)NCCN5CCCC5)c4)c3)[nH]c12
inhibition [1]: 1.04% | inhibition [2]: 1.28% | inhibition [3]: -0.38%

CC1CN(Cc2cccc(-c3ccc(-c4nc5cc(F)ccc5[nH]4)cc3)c2)CC(C)O1 (configuration not stated)
inhibition [1]: 3.14% | inhibition [2]: 1.73% | inhibition [3]: 2.23%

Cc1cccc2nc(-c3cccc(-c4ccc(CNCCNC(=O)c5ccnn5C)cc4)c3)[nH]c12
inhibition [1]: -1.64% | inhibition [2]: 0.67% | inhibition [3]: -2.92%

O=C(/C=C/c1ccc(Cl)c(Cl)c1)NC1CCC(CN2CCC(c3nc4cccnc4[nH]3)CC2)CC1 (configuration not stated)
inhibition [1]: 1.77% | inhibition [2]: 2.5% | inhibition [3]: -2.89%

CN1CCCC1CCNCc1ccc(-c2ccc(CNCCc3ccccc3)cn2)cc1 (configuration not stated)
inhibition [1]: 1.95% | inhibition [2]: 2.41% | inhibition [3]: 4.27%

Nc1ncc(-c2ccc(F)cc2)c2ccc(-c3cccc(F)c3)cc12
inhibition [1]: 5.19% | inhibition [2]: 5.19% | inhibition [3]: 2.72%

COc1ccc(NC(=O)Nc2cccc(-c3cccc(-c4nc5cccc(C)c5[nH]4)c3)c2)cc1
inhibition [1]: -1.25% | inhibition [2]: -0.57% | inhibition [3]: -1.79%
